Assay results reported in PubChem BioAssay (NCATS).
Where “and” joins values, the source holds several entries; their conditions need not be identical. Identical values can stand only once. Inconclusive results are not listed. Calls of active or inactive are those of the source. Unless noted, calls come from the whole dose curve; as a rule, active = well fitted curve in the direction sought with a large enough effect; inconclusive = small, poorly fitted or top-dose-only effect, or another doubt; inactive = no such curve, though single readings can be large; an effect the other way counts as inactive or inconclusive.

Key:
[1] = AP1 Signaling Pathway (AID 357; active = well fitted curve in either direction with a large enough effect, not every such curve was filed as active;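 note: ME-180 reporter cells stimulated with EGF at its EC50 level; % is set by controls: 0 for no effect and ±100 for the full control effect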); conditions: ME-180 AP-1-bla reporter, EGF-induced, beta-lactamase ratio, 5 h
Procedure, shortened: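 Modulation of EGF-driven AP-1 transcription was assessed with a beta-lactamase reporter in ME-180 cells. Compound and EC50 EGF were co-incubated 5 hours at 37 °C before 2.5-hour CCF4 loading at room temperature and dual-emission reading.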

[2] = Stat Signaling Pathway (AID 446; active = well fitted curve in either direction with a large enough effect, not every such curve was filed as active;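 note: ME-180 cervical cancer cells given 40 pM IL-6 alongside compound; SIE-controlled beta-lactamase reporter measured as 460/530 nm FRET emission ratio; % is set by controls: 0 for no effect and ±100 for the full control effect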); conditions: ME-180 (cervical carcinoma) SIE beta-lactamase reporter, IL-6 stimulated, 5 h
Procedure, shortened: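 Overnight-plated ME-180 cells bearing a STAT Inducible Element beta-lactamase reporter; 5 h co-exposure to compound and 40 pM IL-6; values normalized to 300 pM IL-6 and 125 nM JAK inhibitor controls.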

[3] = target: Glucocorticoid receptor (Homo sapiens) (UniProt P04150); experiment: GR-GFP Redistribution (AID 450;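 active = compounds whose dose series gives a full or clear partial fitted curve of increased nuclear translocation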; note: potency is the fitted concentration of half-maximal effect); conditions: U2OS GR-GFP nuclear translocation, laser cytometry, 2 h
[4] = target: Glucocorticoid receptor (Homo sapiens) (UniProt P04150); experiment: GR-EFC Redistribution (AID 451; calls by dose curve; note: potency is the fitted concentration of half-maximal effect); conditions: CHO-K1 GR-EFC translocation, beta-gal luminescence, 2 h
Procedure, shortened: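 CHO-K1 cells stably expressing nuclear-localized β-gal enzyme acceptor and GR fused C-terminally to the enzyme donor fragment; ligand-driven nuclear translocation restores β-gal by complementation. Compounds titrated up to 46 uM final, 2 h at 37 °C; luminescence read.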

[5] = target: Mitogen-activated protein kinase 10 (Mus musculus) (UniProt Q61831); experiment: JNK3 AlphaScreen Assay (AID 530; active = well fitted curve in either direction with a large enough effect, not every such curve was filed as active;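 note: kinase came from lysate of stimulated human HepG2 cells; signal reports phosphorylation of biotinylated GST-cJun 1-79 at Ser73 with 10 µM ATP; % is set by controls: 0 for no effect and ±100 for the full control effect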)
Procedure, shortened: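 Phosphorylation of biotinylated GST-cJun(1-79) at Ser73 is measured by AlphaScreen proximity luminescence. Enzyme is JNK3 in HepG2 lysates activated with interleukin-1beta and tumor necrosis factor alpha; ATP is 10 uM final.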

[6] = target: 3',5'-cyclic-AMP phosphodiesterase 4B (Homo sapiens) (UniProt Q07343); experiment: qHTS Assay for Inhibitors of PDE-IV (AID 607; active = well fitted activation curve with a large enough effect in the main read-out, with a control signal flat, not every such curve was filed as active; note: % of control where 0% means no effect)
Procedure, shortened: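 Live HEK293 cells with a modified cyclic nucleotide-gated (CNG) channel report intracellular cAMP via membrane-potential dye fluorescence (ex 535/em 590 nm). Endogenous PDE-IV was targeted. Compounds were tested at up to 22.9 uM final; RO 20-1724 100 uM served as control.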

[7] = target: Guanine nucleotide-binding protein G(i) subunit alpha-1 (Homo sapiens) (UniProt P63096); experiment: qHTS Assay for Inhibitors of RGS12 GoLoco Motif Activity (Green Fluorophore) (AID 879);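 note: 0% = labeled peptide with Gαi1 and full inhibition = labeled peptide alone without protein; negative values mean loss of peptide binding seen as reduced polarization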
Procedure, shortened: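 A drop in FITC polarization marked displacement of the FITC-tagged RGS12 GoLoco peptide (10 nM) from Gαi1 (50 nM). Compounds were incubated 10 min at room temperature in Tris pH 7.5 buffer containing 150 mM NaCl, 0.1 mM GDP and 0.05% NP40; unlabeled peptide titration served as control.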

[8] = target: Cytochrome P450 3A4 (Homo sapiens) (UniProt P08684); experiment: qHTS Assay for Activators of Cytochrome P450 3A4 (AID 885); note: nearly all actives have a fitted effect of over 65% in size
Procedure, shortened: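 Using 20nM recombinant human CYP3A4 in potassium phosphate (200mM), substrate Luciferin-PPXE at 25uM, luminescent luciferin detection followed a 60-min RT NADPH reaction; data scaled to 57 uM ketoconazole.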

[9] = target: Cytochrome P450 2C19 (Homo sapiens) (UniProt P33261); experiment: qHTS Assay for Inhibitors and Substrates of Cytochrome P450 2C19 (AID 899); note: potency is the fitted concentration of half-maximal effect; nearly all actives have a fitted effect of over 60% in size
Procedure, shortened: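 NADPH-dependent conversion of Luciferin-H EGE (10uM, at KM) by 5nM enzyme in 50mM KPO4, 60 min at 37C following 10 min compound preincubation. Stopped with luciferin detection buffer; luminescence read after 20 min.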

[10] = qHTS Assay for Identification of Small Molecule Antagonists for Thrombopoietin (TPO) Signaling Pathway (AID 918); conditions: TPO-dependent cell signaling reporter, antagonist mode; note: potency is the fitted concentration of half-maximal effect; nearly all actives have a fitted effect of over 60% in size
Procedure, shortened: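 Inhibitors of TPO signaling are sought by stimulating IL-3-starved murine Ba/F3 cells (human TPO receptor, Glycoprotein IIb-driven luciferase) with TPO at its EC50 of 26 pM alongside compound. After 24 hrs at 37 C, reporter luminescence is measured.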

[11] = target: Muscarinic acetylcholine receptor M1 (Rattus norvegicus) (UniProt P08482); experiment: qHTS Assay for Antagonists of Acetylcholine Muscarinic M1 Receptor: Measurement of IP-One Response (AID 944); note: potency is the fitted concentration of half-maximal effect; nearly all actives have a fitted effect of over 75% in size
Procedure, shortened: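 Antagonist mode with rat M1 receptor transfected into CHO cells. Compound is added first for 10 min, carbachol at its EC80 follows for 30 min, and lysis reagents then allow TR-FRET detection of accumulated IP1.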

[12] = target: Pyruvate kinase (Leishmania mexicana) (UniProt Q27686); experiment: qHTS Validation Assay for Inhibitors of Leishmania Mexicana Pyruvate Kinase (AID 945);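 note: 0% = DMSO only neutral control wells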
Procedure, shortened: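 Substrate mix (0.5 mM PEP, 0.1 mM ADP, 7 mM MgCl2, 50 mM KCl, pH 7.2 imidazole) received compound by pin tool, then 0.2 nM LmPYK E451W. After 1 h at room temperature, PKLight was added and luminescence measured.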

[13] = target: Pyruvate kinase PKM (Homo sapiens) (UniProt P14618); experiment: qHTS Assay for Activators of Human Muscle Pyruvate Kinase (AID 954; active = well fitted curve in the direction sought with a large enough effect, not every such curve was filed as active;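 note: 0% = uninhibited enzyme and -100% = no enzyme or full thiadiazolimine inhibition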)
Procedure, shortened: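 Screening used highly purified human pyruvate kinase M2 under submaximal activity, with PEP at its Km and ADP below Km. After an hour at room temperature, ATP was read by luciferase luminescence.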

[14] = target: Alpha-galactosidase A (Homo sapiens) (UniProt P06280); experiment: Counterscreen for Glucocerebrosidase Inhibitors: qHTS Assay for Human alpha-Galactosidase at pH 4.5 (AID 992); note: 0% is about no effect
Procedure, shortened: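 Each compound is preincubated briefly with 2 nM enzyme before substrate addition (80 uM); plates then sit 20 min at ambient temperature, are quenched with 1M NaOH/1M glycine, and read fluorometrically.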

[15] = target: alpha-glucosidase (Oryza sativa, rice) (UniProt Q653V4); experiment: Counterscreen for Glucocerebrosidase Inhibitors: qHTS Assay for Rice alpha-Glucosidase at pH 5.0 (AID 997);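 note: 0% = full activity with enzyme and -100% = basal without enzyme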
Procedure, shortened: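 Endpoint fluorogenic assay at pH 5.0: compounds (0.7 nM to 77 uM) titrated against 4 nM rice enzyme and 400 uM 4-MU-alpha-glucoside for 20 min at room temperature; NaOH/glycine stop, read ex 365/em 440 nm, Hill-fitted AC50.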

[16] = qHTS Assay for Lipid Storage Modulators (AID 1519; calls by dose curve; for activity change, negative = inhibition: % is set by controls: 0 for no effect and ±100 for the full control effect); conditions: Drosophila S3 cells, BODIPY lipid droplet/cell ratio, laser cytometry, cells loaded with oleic acid
Procedure, shortened: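 Cells seeded at 5,000 per well were treated with compounds over a concentration series and loaded with oleic acid (400 uM, as added). Lipid droplet fluorescence (488 nm excitation, 500-530 nm channel) was read by laser-scanning cytometry and normalized to 20 uM Triacsin C.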

[17] = target: Ubiquitin carboxyl-terminal hydrolase 1 (Homo sapiens) (UniProt O94782); experiment: Inhibitors of USP1/UAF1: Pilot qHTS (AID 504865);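 note: rhodamine fluorescence freed from ubiquitin-rhodamine substrate followed over time; top concentration of the series differs between compounds; % is set by controls: 0 for no effect and ±100 for the full control effect; nearly all actives have a fitted effect of over 35% in size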
Procedure, shortened: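 1nM USP1/UAF1 + cpd, 15 min RT; start w/ Ub-Rho 150nM final; kinetic FL 480/540 nm, 6 reads q60 s. Buffer 50mM HEPES pH 7.8, 0.5mM EDTA, 1mM TCEP, 0.01% Tween-20, 0.1 mg/ml BSA.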

[18] = target: DNA dC->dU-editing enzyme APOBEC-3G (Homo sapiens) (UniProt Q9HC16); experiment: qHTS for inhibitors of Vif-A3G interactions: Validation (AID 588379); note: 0% is about no effect
Procedure, shortened: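 Yellow fluorescence (Ex 488, Em 500-530) of Vif-coexpressing HeLa A3G-eYFP cells, scanned by Acumen cytometer, reports blocked A3G degradation. Cells plated at 700/well overnight at 37 deg C before compound addition, then a further overnight compound incubation at 37 deg C.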

[19] = tested on: Zika virus NS2B-NS3 protease; experiment: Primary screen GU AMC qHTS for Zika virus inhibitors (AID 1347154);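 note: 0% = no-inhibitor control and -100% = no-enzyme control; nearly all actives have a fitted effect of over 70% in size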
Procedure, shortened: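 Unlinked Zika NS2B hydrophilic domain/NS3 protease domain noncovalent complex (25 nM final) in 10 mM Tris-HCl pH 8.0, 0.01% Tween 20, with AMC peptide substrate. Fluorescence (ex 340, em 450 nm) change over 15 min, room temperature; percent inhibition fitted to 4-parameter Hill equation.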

[20] = Counterscreen qHTS for small molecule stabilizers of the endoplasmic reticulum resident proteome: GLuc-NoTag assay (AID 1508627);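 note: 0% = thapsigargin alone and -100% = DMSO vehicle control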
Procedure, shortened: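 Secreted GLuc lacking the SERCaMP modification is measured in SH-SY5Y cells exposed to compound for 19 h and then to thapsigargin (100 nM, 4 h) to deplete ER calcium; hits retested at 11 concentrations, up to 76.6 uM.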

[21] = Confirmatory qHTS for small molecule stabilizers of the endoplasmic reticulum resident proteome: Secreted ER Calcium Modulated Protein (SERCaMP) assay (AID 1508628); note: potency is the fitted concentration of half-maximal effect; nearly all actives have a fitted effect of over 40% in size
Procedure, shortened: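 Reporter secretion upon ER calcium depletion (100 nM thapsigargin, 4 h, 37C) is measured as medium luminescence with coelenterazine, after 16 h compound pretreatment of SH-SY5Y-GLuc-SERCaMP cells; primary at three concentrations up to 38.3 uM, follow-up at 11 (up to 76.6 uM).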

Glucocorticoid receptor (Homo sapiens), sequence (P04150 whole entry, looked up, the tested form may be a part): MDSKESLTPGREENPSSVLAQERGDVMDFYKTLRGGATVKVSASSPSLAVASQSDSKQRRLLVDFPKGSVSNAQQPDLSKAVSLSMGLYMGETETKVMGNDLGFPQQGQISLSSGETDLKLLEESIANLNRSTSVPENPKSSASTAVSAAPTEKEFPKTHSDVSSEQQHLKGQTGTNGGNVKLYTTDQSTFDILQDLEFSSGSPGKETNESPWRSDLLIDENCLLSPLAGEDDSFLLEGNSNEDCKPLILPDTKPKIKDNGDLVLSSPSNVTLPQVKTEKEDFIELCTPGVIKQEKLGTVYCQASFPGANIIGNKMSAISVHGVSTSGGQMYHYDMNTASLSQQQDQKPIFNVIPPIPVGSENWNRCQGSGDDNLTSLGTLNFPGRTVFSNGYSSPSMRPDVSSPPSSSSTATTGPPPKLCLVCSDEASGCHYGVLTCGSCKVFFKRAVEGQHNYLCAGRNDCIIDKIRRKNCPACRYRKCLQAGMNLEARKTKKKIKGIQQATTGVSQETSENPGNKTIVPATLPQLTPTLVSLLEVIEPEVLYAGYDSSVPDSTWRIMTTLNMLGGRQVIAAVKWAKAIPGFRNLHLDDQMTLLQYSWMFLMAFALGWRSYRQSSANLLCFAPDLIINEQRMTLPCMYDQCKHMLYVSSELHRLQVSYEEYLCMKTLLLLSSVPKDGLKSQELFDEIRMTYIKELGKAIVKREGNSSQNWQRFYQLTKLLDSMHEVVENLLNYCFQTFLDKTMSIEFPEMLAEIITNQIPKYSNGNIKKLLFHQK
3',5'-cyclic-AMP phosphodiesterase 4B (Homo sapiens), sequence (Q07343 whole entry, looked up): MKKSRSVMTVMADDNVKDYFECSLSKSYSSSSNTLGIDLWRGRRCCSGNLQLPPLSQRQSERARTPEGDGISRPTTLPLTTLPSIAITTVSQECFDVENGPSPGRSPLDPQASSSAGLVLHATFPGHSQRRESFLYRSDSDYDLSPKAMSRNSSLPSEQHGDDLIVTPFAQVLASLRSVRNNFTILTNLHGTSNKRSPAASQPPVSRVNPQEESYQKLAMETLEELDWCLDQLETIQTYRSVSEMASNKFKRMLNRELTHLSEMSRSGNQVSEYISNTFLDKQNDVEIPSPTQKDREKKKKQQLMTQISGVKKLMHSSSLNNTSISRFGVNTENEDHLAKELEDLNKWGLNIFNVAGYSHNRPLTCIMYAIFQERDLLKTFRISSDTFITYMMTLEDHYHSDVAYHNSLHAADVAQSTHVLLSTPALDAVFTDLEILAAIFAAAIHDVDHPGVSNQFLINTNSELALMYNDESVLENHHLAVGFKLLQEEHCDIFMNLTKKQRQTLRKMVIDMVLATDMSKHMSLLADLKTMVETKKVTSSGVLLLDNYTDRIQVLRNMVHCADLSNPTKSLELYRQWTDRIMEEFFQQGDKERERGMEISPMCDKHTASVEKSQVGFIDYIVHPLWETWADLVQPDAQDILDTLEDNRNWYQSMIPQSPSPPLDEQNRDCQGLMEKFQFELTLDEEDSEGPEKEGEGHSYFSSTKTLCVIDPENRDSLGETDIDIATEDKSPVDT
Cytochrome P450 3A4 (Homo sapiens), sequence (P08684 whole entry, looked up): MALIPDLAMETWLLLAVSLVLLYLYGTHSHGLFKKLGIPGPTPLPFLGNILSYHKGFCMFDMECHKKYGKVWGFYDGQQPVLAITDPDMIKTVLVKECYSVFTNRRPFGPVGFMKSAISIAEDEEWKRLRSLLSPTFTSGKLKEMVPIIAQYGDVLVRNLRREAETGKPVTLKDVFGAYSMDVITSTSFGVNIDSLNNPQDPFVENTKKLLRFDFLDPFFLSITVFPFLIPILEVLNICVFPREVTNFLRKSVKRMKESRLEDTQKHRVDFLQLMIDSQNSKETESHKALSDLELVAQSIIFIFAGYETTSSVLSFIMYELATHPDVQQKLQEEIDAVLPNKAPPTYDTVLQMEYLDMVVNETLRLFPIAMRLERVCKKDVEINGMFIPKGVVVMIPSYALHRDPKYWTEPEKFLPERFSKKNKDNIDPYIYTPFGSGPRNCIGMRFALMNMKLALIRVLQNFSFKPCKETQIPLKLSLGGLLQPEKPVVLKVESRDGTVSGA
Guanine nucleotide-binding protein G(i) subunit alpha-1 (Homo sapiens), sequence (P63096 whole entry, looked up): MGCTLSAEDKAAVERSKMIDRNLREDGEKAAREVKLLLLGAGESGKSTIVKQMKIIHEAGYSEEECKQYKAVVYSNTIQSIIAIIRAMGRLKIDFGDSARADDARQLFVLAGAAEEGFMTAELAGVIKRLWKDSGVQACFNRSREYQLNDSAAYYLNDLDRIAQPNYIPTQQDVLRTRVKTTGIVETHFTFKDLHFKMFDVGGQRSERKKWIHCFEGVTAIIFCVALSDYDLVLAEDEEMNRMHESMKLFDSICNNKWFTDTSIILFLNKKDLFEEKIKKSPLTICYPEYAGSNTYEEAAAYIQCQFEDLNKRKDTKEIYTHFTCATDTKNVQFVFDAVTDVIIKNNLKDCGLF
Alpha-galactosidase A (Homo sapiens), sequence (P06280 whole entry, looked up): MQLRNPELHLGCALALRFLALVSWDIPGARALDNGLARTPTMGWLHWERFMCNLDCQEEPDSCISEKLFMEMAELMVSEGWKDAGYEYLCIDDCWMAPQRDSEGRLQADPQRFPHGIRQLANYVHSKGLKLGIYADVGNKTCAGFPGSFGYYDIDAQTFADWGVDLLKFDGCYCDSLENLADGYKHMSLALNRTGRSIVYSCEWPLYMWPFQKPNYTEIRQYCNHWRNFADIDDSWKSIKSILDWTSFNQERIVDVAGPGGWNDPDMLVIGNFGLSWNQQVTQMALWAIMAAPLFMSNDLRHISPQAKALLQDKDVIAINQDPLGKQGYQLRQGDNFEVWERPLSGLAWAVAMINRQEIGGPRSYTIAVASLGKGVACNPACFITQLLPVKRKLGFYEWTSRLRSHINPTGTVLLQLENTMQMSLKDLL
Pyruvate kinase (Leishmania mexicana), sequence (Q27686 2-499 E452W): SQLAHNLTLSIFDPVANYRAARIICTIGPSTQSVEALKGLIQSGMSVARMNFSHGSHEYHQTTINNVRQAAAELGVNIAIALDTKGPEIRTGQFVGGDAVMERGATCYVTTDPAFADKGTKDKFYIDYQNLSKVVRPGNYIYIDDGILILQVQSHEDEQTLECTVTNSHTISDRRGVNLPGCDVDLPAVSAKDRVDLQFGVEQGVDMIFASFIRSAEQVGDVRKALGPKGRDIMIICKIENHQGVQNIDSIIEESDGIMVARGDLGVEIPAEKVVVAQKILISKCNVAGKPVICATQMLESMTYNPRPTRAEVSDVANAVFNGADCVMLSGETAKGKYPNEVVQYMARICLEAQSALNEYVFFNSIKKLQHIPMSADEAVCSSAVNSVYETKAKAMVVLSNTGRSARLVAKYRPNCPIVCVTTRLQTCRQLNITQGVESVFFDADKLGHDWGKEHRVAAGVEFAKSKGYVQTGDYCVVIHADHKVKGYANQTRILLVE
Muscarinic acetylcholine receptor M1 (Rattus norvegicus), sequence (P08482 whole entry, looked up): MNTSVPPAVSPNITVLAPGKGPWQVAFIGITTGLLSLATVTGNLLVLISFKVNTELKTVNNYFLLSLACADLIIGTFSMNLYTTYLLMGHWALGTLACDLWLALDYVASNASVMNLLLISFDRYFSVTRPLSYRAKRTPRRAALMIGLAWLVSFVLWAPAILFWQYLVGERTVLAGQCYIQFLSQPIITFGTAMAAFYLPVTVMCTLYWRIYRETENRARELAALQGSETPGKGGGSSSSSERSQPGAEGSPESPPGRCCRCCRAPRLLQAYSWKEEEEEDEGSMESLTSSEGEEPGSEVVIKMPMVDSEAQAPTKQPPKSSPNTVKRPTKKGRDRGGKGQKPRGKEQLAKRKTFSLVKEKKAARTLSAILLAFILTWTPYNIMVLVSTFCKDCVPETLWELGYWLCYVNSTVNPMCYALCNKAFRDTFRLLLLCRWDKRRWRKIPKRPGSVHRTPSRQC
DNA dC->dU-editing enzyme APOBEC-3G (Homo sapiens), sequence (Q9HC16 whole entry, looked up): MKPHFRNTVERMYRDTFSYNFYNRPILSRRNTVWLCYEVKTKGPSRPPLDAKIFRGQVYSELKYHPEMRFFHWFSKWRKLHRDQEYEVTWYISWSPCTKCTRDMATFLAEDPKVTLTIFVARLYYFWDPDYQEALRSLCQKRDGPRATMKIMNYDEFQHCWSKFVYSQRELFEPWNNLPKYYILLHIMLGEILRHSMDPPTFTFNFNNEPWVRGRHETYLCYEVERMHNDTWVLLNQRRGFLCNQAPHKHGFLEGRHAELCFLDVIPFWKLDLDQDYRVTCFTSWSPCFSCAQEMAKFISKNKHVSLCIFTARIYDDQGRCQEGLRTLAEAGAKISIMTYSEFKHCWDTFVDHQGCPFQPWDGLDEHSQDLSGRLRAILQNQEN
Ubiquitin carboxyl-terminal hydrolase 1 (Homo sapiens), sequence (O94782 whole entry, looked up): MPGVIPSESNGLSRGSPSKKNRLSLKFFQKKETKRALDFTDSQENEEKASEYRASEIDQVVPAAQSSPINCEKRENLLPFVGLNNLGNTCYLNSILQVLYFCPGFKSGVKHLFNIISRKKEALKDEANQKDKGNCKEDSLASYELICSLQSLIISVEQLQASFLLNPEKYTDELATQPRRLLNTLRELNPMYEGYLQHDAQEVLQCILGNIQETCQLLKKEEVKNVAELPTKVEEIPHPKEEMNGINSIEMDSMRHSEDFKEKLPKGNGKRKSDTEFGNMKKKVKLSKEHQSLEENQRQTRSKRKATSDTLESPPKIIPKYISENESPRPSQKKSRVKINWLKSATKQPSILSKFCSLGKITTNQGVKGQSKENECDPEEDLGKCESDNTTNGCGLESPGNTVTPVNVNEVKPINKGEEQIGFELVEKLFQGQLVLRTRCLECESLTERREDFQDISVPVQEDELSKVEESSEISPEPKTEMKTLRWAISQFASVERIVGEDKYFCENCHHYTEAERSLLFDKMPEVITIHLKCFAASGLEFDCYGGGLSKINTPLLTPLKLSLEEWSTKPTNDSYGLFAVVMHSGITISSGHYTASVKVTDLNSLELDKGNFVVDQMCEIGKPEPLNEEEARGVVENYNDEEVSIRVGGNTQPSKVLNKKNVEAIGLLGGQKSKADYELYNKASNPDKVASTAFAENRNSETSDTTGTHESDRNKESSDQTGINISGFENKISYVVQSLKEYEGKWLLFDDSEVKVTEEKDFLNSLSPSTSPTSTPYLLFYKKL

CSc1ccc2c(c1)[C@H](N1CCN(C)CC1)Cc1ccccc1S2
active: Potency [9] 7.94 µM | Potency [10] 10 µM | Potency [11] 5.62 µM | Potency [21] 7.94 µM
-9.42%: max response ([16]; measured here: cell count channel max response)
-12.6%: max response ([16]; measured here: lipid channel max response)
inactive: activity change, negative = inhibition ([1]; at 17.2 µM (top of the series)) 22.7% | activity change, negative = inhibition ([1]; at 38 µM (top of the series)) 16% | activity, negative = inhibition ([2]; at 17.2 µM (top of the series)) -9.5% | activity, negative = inhibition ([2]; at 38 µM (top of the series)) -17.1% | Potency [3] > 46 µM and > 20.6 µM | Potency [4] > 46 µM and > 20.6 µM | Potency [5] | Potency [6] | outcome [7] | Potency [8] | Potency [12] | outcome [13] | outcome [14] | outcome [15] | activity change, negative = inhibition ([16]; at 25.7 µM (top of the series)) -1.54% | Potency [17] | Potency [18] | Potency [19] | Potency [20]
